D3 ag: activates the human D3 dopamine receptor; D3R DiscoveRx beta-arrestin cells, luminescence, 90 min; max activation, %; hit rate 0.58% among 410,000; in the data active means max activation above about 30%; further: 0% is about no effect
Target sequence (P35462 whole entry, looked up): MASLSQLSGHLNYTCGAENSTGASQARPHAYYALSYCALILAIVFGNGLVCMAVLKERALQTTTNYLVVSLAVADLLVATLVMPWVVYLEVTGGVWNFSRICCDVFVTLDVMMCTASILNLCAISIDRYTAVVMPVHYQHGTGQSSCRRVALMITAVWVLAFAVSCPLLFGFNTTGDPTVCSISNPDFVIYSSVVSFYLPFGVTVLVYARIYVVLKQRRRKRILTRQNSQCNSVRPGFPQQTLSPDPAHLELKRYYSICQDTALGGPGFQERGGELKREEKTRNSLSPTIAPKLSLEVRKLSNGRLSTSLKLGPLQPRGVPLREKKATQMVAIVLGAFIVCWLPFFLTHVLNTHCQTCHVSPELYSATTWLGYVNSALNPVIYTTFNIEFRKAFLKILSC
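Agonist mode: compounds and dopamine controls were applied to plated cells for 90 min at 37 degrees C after an overnight attachment at 1500 cells/well. Luminescent read-out followed 30 - 60 minutes at room temperature with DiscoveRx detection reagent.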
DRD3 antagonist: antagonists of human D3 dopamine receptor | max response, negative = inhibition, % | hit rate 2.5% among 360,000 | P35462 | D3R cells, DiscoveRx beta-arrestin luminescence, antagonist mode; stronger effect = lower value; in the data active means max response below about -50%; further: on the % scale 0 is the no-effect control and ±100 the full control effect
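Cells plated overnight at 1500 cells/well, then exposed to library compounds with dopamine controls for 90 minutes at 37 degrees C. DiscoveRx reagent added for 30–60 minutes at room temperature; luminescence read, quantitative HTS format.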
TRPML1 blocker: blocks the human TRPML1 channel; Q9GZU1; TRPML1-inducible cells, Ca2+ dye fluorescence, FDSS; stronger effect = lower value; inhibition of EC80 agonist-evoked calcium signal; activity change, negative = inhibition, % (concentration not given with the values); hit rate 0.02% among 390,000; AID 624415; in the data active means activity change below about -50%;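 further: stimulus is agonist 54-4 at its EC80 concentration; on the % scale 0 is the no-effect control and ±100 the full control effect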
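Tet-induced TRPML1-DL cells loaded with Ca8 no-wash calcium dye were read kinetically on FDSS. Compound addition was followed by EC80 agonist 54-4 (4 uM final); inhibition was read over 110 s.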
TRPML1 ag: agonists of human TRPML1 channel. hit rate 0.12% among 410,000. TRPML1-expressing cells, Ca2+ dye fluorescence, FDSS. Q9GZU1. activation, % (concentration not given with the values); in the data active means activation above about 50%; further: 0% is about no effect
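In this qHTS format, compounds were pin-transferred onto Ca8-dye-loaded TRPML1-DL cells induced with Tet overnight, and intracellular Ca2+ fluorescence was recorded kinetically for 110 s after a 10 s baseline. A subsequent 4uM final 54-4 (EC80) addition followed by a second 110 s read served as the antagonist phase.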
Numbers without * were called inactive; ! = a repeat was not active. Compounds with a hit are over-represented: about 2.9% of the library has one in this group of screens.

Results for COc1ccccc1OCC(O)CO (stereo not given) ?
D3 ag: 83*!; DRD3 antagonist: 5; TRPML1 blocker: -2; TRPML1 ag: 0

What do the screens show for `CSc1ccc(CN(C)CC(=O)Nc2ccc(C)cc2Br)cc1`?
D3 ag: -35; DRD3 antagonist: -56*; TRPML1 blocker: 78; TRPML1 ag: 1

What do the screens show for `O=C(CCCN1CCN(c2ccccc2)CC1)c1ccc(F)cc1`?
D3 ag: 2; DRD3 antagonist: -102*; TRPML1 blocker: -2; TRPML1 ag: -1

How did C=C1C=C(C(F)F)n2ncc(C(=O)NCCc3ccc(Cl)cc3)c2N1 do in these assays?
TRPML1 ag: -1

Results for N=C1/C(=C\c2coc3ccccc3c2=O)C(=O)N=C2SC(c3ccncc3)=NN12 ?
D3 ag: -11; DRD3 antagonist: inconclusive; TRPML1 blocker: -14; TRPML1 ag: 112*

Results for CCCCN(CCC(=O)O)c1ccc(/C=C/c2ccnc3ccccc23)cc1 ?
TRPML1 ag: 99*

Results for CCCC(=O)NC1CC(=O)N(c2ccc3c(c2)OCCO3)C1 (stereo not given) ?
D3 ag: -15; TRPML1 blocker: 7; TRPML1 ag: 0

What do the screens show for `CCOC(=O)CC(NC(=O)CCc1c(C)nc2c(-c3ccccc3)c(C)nn2c1C)c1ccc(OC(C)C)cc1` (stereo not given)?
D3 ag: 36*; TRPML1 blocker: 30; TRPML1 ag: 1

Results for CSc1ncccc1C(=O)NC1CCN(Cc2ccccc2)CC1 ?
D3 ag: -12; DRD3 antagonist: -60*; TRPML1 blocker: 16; TRPML1 ag: 0

How did CC[C@@H](C)CCCCC(=O)N[C@@H](CCNCS(=O)(=O)O)C(=O)N[C@H](C(=O)N[C@@H](CCNCS(=O)(=O)O)C(=O)N[C@H]1CCNC(=O)[C@H]([C@@H](C)O)NC(=O)[C@H](CCNCS(=O)(=O)O)NC(=O)[C@H](CCNCS(=O)(=O)O)NC(=O)[C@H](CC(C)C)NC(=O)[C@@H](CC(C)C)NC(=O)[C@H](CCNCS(=O)(=O)O)NC1=O)[C@@H](C)O do in these assays?
D3 ag: 6

How did Cn1c(SCC(=O)N2CCCc3ccccc32)ncc(C(=O)Nc2ccccc2)c1=O do in these assays?
D3 ag: -11; TRPML1 blocker: 49; TRPML1 ag: 2

What do the screens show for `O=C1C2CCCN2C(=O)N1CCCCN1CCN(c2cccc(Cl)c2)CC1` (stereo not given)?
D3 ag: -1; DRD3 antagonist: -58*; TRPML1 blocker: -8; TRPML1 ag: 0

How did Cc1cc(=O)[nH]c(SCc2cccc(Br)c2)n1 do in these assays?
D3 ag: -2; DRD3 antagonist: 80; TRPML1 blocker: 4; TRPML1 ag: 1

What do the screens show for `COc1ccc(-c2cn3cccnc3n2)cc1NC(=O)c1cc(C)cc(C)c1`?
D3 ag: 0; TRPML1 blocker: -10; TRPML1 ag: 0

What do the screens show for `O=C(NCCS(=O)(=O)N1CCN(c2ccccc2)CC1)c1ccccc1F`?
D3 ag: -7; DRD3 antagonist: -4; TRPML1 blocker: -4; TRPML1 ag: 0

Results for CSc1cccc(CN2CCN(CCC(C)C)C(CCO)C2)c1 (stereo not given) ?
D3 ag: -13; DRD3 antagonist: -51*; TRPML1 blocker: 4; TRPML1 ag: 0

How did COC(=O)[C@]1(Sc2ccc(C)cc2)CC(=O)N[C@@H]1c1ccco1 do in these assays?
D3 ag: -8; DRD3 antagonist: -69*; TRPML1 ag: 0

Results for CC(C)C[C@@H](CN)NC(=O)c1nc[nH]c1C(=O)N[C@@H](C)C(=O)CNC[C@H](CC(C)C)NC(=O)c1nc[nH]c1C(=O)N[C@@H](CC(=O)O)C(=O)O ?
D3 ag: 0; DRD3 antagonist: -24; TRPML1 blocker: -16; TRPML1 ag: -1

Results for O=C(O)c1ccc2nc(-c3cc4cc(Cl)ccc4oc3=O)[nH]c2c1 ?
D3 ag: 1; TRPML1 blocker: -7; TRPML1 ag: 0

How did CC(C)CSC1=NSC2=NC(=O)/C(=C\c3coc4ccccc4c3=O)C(=N)N12 do in these assays?
D3 ag: 13; DRD3 antagonist: 10; TRPML1 blocker: -1; TRPML1 ag: inconclusive

How did Cc1oc(-c2ccccc2Cl)nc1CSc1nc2c(c(=O)[nH]1)CCCC2 do in these assays?
D3 ag: 30*; DRD3 antagonist: 113; TRPML1 blocker: -10; TRPML1 ag: 2

Results for COc1ccccc1NC(C)C(=O)c1c(C)[nH]c2ccccc12 (stereo not given) ?
TRPML1 ag: -1

How did COc1cc(NC(=O)OCc2ccccc2)c2ncccc2c1 do in these assays?
D3 ag: 34*; DRD3 antagonist: 16; TRPML1 blocker: 46; TRPML1 ag: 3

What do the screens show for `CN(C)S(=O)(=O)c1cccc(C(=O)Nc2ccc(Cl)cn2)c1`?
D3 ag: -10; DRD3 antagonist: -77*; TRPML1 blocker: 6; TRPML1 ag: 0

What do the screens show for `CCOC(=O)/C(=C/C=C1\Sc2cc(C)c(C)cc2N1CC)C(C)=O`?
D3 ag: 4; DRD3 antagonist: 23; TRPML1 blocker: -3; TRPML1 ag: 90*

How did CC(CCc1ccccc1)N1CCN(Cc2ccccc2)CC1 (stereo not given) do in these assays?
D3 ag: -12; DRD3 antagonist: -87*; TRPML1 blocker: -1; TRPML1 ag: 0

What do the screens show for `CCOC(=O)[C@]12CCC=C1N(Cc1cccc3ccccc13)C(=O)[C@H](CC(=O)NCC13CC4CC(CC(C4)C1)C3)C2`?
D3 ag: 3; DRD3 antagonist: 20; TRPML1 ag: 0

How did Cc1cccc(C(c2sc3nc(-c4ccco4)nn3c2O)N2CCN(Cc3ccccc3)CC2)c1 (stereo not given) do in these assays?
D3 ag: 0; TRPML1 blocker: 0; TRPML1 ag: 1

What do the screens show for `Cc1cccc(-c2cc(C(=O)Nc3ccncc3)c3ccccc3n2)c1`?
D3 ag: 35*; DRD3 antagonist: 100; TRPML1 blocker: 1; TRPML1 ag: 1

What do the screens show for `CC(=O)c1cccc(NC(=O)Cn2c(=O)c(CNc3ccc(C)cc3)cc3cc4c(cc32)OCCO4)c1`?
D3 ag: 3; TRPML1 blocker: 9; TRPML1 ag: 4

How did CC(C)(C)c1ccc(NC(=O)CSc2nnc3scc(-c4ccccc4)n23)cc1 do in these assays?
D3 ag: 22; TRPML1 blocker: 15; TRPML1 ag: 3

Results for CCc1ccc(OCC(=O)Nc2ccc3c(c2)c2ccccc2n3CC)cc1 ?
D3 ag: -9; TRPML1 blocker: 20; TRPML1 ag: 0

How did COc1cc2nc(N3CCCN(C)CC3)nc(NC3CCN(Cc4ccccc4)CC3)c2cc1OC do in these assays?
TRPML1 ag: 0

Results for CC1CC=CC2C1C(=O)N(Cc1ccccc1)C2c1ccc(-c2ccoc2)cc1F (stereo not given) ?
TRPML1 blocker: 68; TRPML1 ag: 2

Results for CCOc1ccc(S(=O)(=O)Nc2cccc(C(=O)NCC(c3ccccc3)N(C)C)c2)cc1 (stereo not given) ?
D3 ag: -17; DRD3 antagonist: -68*; TRPML1 blocker: -20; TRPML1 ag: 4

What do the screens show for `CCc1ccc(Sc2cc(C(=O)O)c3ccccc3n2)cc1`?
D3 ag: 2; TRPML1 blocker: 9; TRPML1 ag: 1

How did COc1ccc(N2CCN(S(=O)(=O)CCNC(=O)Cc3ccc(Cl)cc3)CC2)cc1 do in these assays?
D3 ag: 12; TRPML1 blocker: -1; TRPML1 ag: 2
